Rango-impB inh: prevents formation of the Rango-importin beta complex. hit rate 0.031% among 340,000. Potency, µM (doses to about 92.2 µM), for the others: at the top dose inhibition of complex formation. Q14974. Rango CFP/YFP FRET sensor + importin beta, 45 min; calls by dose curve;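 further: 0% = DMSO wells and 100% = buffer wells lacking importin beta; nearly all actives have a fitted effect of over 15% in size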
Target sequence (Q14974 whole entry, looked up): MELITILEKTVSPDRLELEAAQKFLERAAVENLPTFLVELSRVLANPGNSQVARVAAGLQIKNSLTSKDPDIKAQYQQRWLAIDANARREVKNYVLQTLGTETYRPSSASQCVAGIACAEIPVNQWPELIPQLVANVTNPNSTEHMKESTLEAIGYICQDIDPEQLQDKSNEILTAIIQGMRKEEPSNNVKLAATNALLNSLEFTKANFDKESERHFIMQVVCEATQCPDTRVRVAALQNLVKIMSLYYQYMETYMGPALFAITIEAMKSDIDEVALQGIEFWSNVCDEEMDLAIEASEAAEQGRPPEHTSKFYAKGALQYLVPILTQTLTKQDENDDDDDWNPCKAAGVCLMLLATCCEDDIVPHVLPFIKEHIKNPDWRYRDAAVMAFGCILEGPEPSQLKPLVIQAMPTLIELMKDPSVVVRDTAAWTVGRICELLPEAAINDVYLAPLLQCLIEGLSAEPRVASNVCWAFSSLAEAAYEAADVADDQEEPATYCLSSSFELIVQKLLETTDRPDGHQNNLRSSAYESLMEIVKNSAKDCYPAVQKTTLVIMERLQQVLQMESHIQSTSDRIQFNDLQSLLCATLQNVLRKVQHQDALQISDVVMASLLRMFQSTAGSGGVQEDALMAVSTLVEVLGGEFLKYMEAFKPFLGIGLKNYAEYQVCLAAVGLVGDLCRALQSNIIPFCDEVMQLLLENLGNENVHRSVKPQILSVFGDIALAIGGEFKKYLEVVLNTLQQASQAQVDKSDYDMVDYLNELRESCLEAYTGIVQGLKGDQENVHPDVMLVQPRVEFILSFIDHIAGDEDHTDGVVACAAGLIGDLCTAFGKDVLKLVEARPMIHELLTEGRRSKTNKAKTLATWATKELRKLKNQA
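Inhibition scored from the CFP 486 nm/YFP 530 nm FRET ratio 45 min after adding 0.125 microM importin beta to 50 nM Rango biosensor preincubated 5 min with compound (room temperature, PBS with DTT, Tween-20, BSA). No-importin wells as positive control.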
Nrf2 inh: Nrf2 pathway inhibition. A549 ARE-Fluc reporter, luciferase luminescence, 18-24 h. hit rate 2.1% among 360,000. AID 504444. Potency, µM (doses to about 46 µM), for the others: top-dose activity change, negative = inhibition, most hits filed as inhibitors; further: on the % scale 0 is the no-effect control and ±100 the full control effect; nearly all actives have a fitted effect of over 60% in size
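A549 ARE_Fluc cells, 5000/well, 5% FBS OPTI-MEM; compounds in dose-response, 18-24 h at 37 °C/5% CO2; CellTiter-Fluor viability read (Ex 405/Em 525), then BugLite luciferase luminescence = Nrf2 activity.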
Rango release inh: inhibitors of RanGTP-induced Rango-importin beta complex dissociation; Biochemical FRET Rango-importin beta, RanGTP-induced dissociation; Potency, µM (top dose mostly 46.1 µM), without a hit: at the highest dose activity change, negative = inhibition; hit rate 0.071% among 340,000; AID 540253; calls by dose curve; further: % of control where 0% means no effect; nearly all actives have a fitted effect of over 45% in size
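Rango/importin beta premix (0.1/0.25 uM final), PBS + 1 mM DTT + 0.02% Tween-20 + 0.1% BSA; cpd 5 min RT; FRET pre-read; + RanGTP-RCC1 (0.6 uM Ran, 2 mM GTP, 0.2 uM RCC1); 45 min RT; FRET post-read, ex 430, em 486/530 nm.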
Nrf2 ARE act: activators of Nrf2 (ARE) signaling; AREc32 ARE-luciferase reporter (MCF7-derived line), luminescence, 24 h; Potency, µM (series often up to 46.1 µM), inactives show top-dose activation, actives largely listed as activators; hit rate 0.31% among 410,000; further: % of control where 0% means no effect; nearly all actives have a fitted effect of over 65% in size
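AREc32 cells carrying an ARE-driven firefly luciferase, 1000 cells/well in OPTI-MEM with 5% FBS, dosed after overnight attachment and incubated 24 hr at 37 deg C. Steady-Glo luminescence read after 30 min at RT.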
A549 tox: kills or reduces viability of A549 cells in Nrf2 counter-screen; A549 ARE-Fluc cells, CellTiter-Fluor viability, 18-24 h; Potency, µM (top dose mostly 46 µM), for inactives: top-dose activity change, negative = cytotoxicity, usual class: inhibitors; hit rate 0.16% among 390,000; further: on the % scale 0 is the no-effect control and ±100 the full control effect
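A549 ARE_Fluc cells in 5% FBS OPTI-MEM were exposed to compounds in concentration-response for 18-24 h at 37 deg C. Viability was read by CellTiter-Fluor fluorescence (Ex 405/Em 525) after 30 min, before the luciferase read.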
Numbers without * were called inactive; ? = inconclusive; . = no result given; [ ] = dose if it differs, or a comment. This is a sample that favours compounds with a hit; in the whole collection about 2.3% have one here. Unless noted, the call rests on the fitted dose curve; in most records, active means well fitted curve in the direction sought with a large enough effect; inconclusive means small, poorly fitted or top-dose-only effect, or another doubt; inactive means no such curve, though single readings can be large; an effect the other way counts as inactive or inconclusive. Potency means the concentration at half of the fitted maximal effect.

SMILES	Rango-impB inh	Nrf2 inh	Rango release inh	Nrf2 ARE act	A549 tox
Fc1ccc2[nH]c3c(NCc4ccccc4)ncnc3c2c1	-2.5%	18.4µM*	2.2%	6.3%	-13.8%
O=C(NNC(=S)Nc1cccc(Cl)c1)c1ccccc1OC(F)F	-2.9%	20.6µM*	11.5%	-0.6%	-6.3%
O=c1oc2cc(O)ccc2s1	?	13µM*	5.8%	?	1.5%
Clc1ccc2nc(-c3ccco3)c(Cc3ccsc3)n2c1	.	.	.	11.2µM*	.
COC(=O)C(=C/C(C)=C/c1cccs1)C(=O)OC	0.3%	-4.5%	-19.1%	14.1µM*	-13.1%
CC1CC(C)CN(CCCNS(=O)(=O)c2ccc3c(c2)oc(=O)n3C)C1 (centres undefined)	6.0%	-3.5%	-3.5%	0.5%	-1.8%
O=C(N/N=C/c1cn[nH]c1-c1ccccc1)c1ccco1	1.0%	5.6%	-9.5%	8.91µM*	0.3%
COC(=O)c1sc(-c2cccs2)cc1N	0.2%	32.3%	18.4%	8.91µM*	-1.9%
Cc1cc2c(s1)c1cnn(Cc3cccc(C(F)(F)F)c3)c(=O)c1n2C	.	4.5%	.	.	1.6%
CN1Cc2c(N3CCOCC3)nc(SCc3ccccc3)c(C#N)c2CC1(C)C	?	.	8.2µM*	0.3%	12.5%
CC(=C/C(=O)O)/C=C/c1ccco1	2.3%	3.9%	-16.5%	?	-0.3%
Cc1ccc(-n2c(CC#N)n[nH]c2=S)c(C)c1	0.4%	2.1%	11.2%	0.0%	-8.9%
O=c1[nH]cnc(O)c1C(c1ccc([N+](=O)[O-])cc1)c1c(O)nc[nH]c1=O	-0.5%	-2.0%	4.1%	-0.2%	5.8%
CC(=O)Nc1cccc(C(=O)OCC(=O)N2CCC(c3ccccc3)=N2)c1	-0.9%	16.1%	-7.7%	3.4%	-10.8%
CCCNC(=O)c1cc(S(=O)(=O)N2CCc3ccccc32)cn1C	-2.3%	11.6µM*	-2.8%	0.4%	-11.6%
O=C(Oc1c(Cl)cc(Cl)c2cccnc12)c1ccco1	-6.3%	23.1µM*	8.6%	11.2%	?
CCN(C(=O)C=Cc1ccco1)c1ccccc1	3.8%	3.1%	9.0%	14.1µM*	4.2%
COc1ccc(CCNC(=O)CCS(=O)(=O)Cc2ccccc2C)cc1OC	-0.4%	17.1%	1.9%	-0.9%	3.4%
COCCn1c(N)c(C(=O)NCC2CCCO2)c2nc3ccccc3nc21 (centres undefined)	?	?	?	-0.1%	?
Cc1ccc(-n2nc3c4c(cccc4c2=O)-c2ccccc2-3)cc1	0.3%	?	0.5%	5.0%	16.4µM*
O=C(Nc1ccc(C(F)(F)F)cc1)c1ccc(NC(=O)C2CCCO2)cc1 (centres undefined)	-1.6%	20.6µM*	19.3%	1.5%	1.8%
O=c1cc(NCc2ccco2)c2ccccc2o1	-1.2%	-16.8%	-0.6%	12.6µM*	-2.8%
COc1ccccc1N1CCN(Cc2cc(Br)c(O)c3ncccc23)CC1	0.3%	18.4µM*	-12.3%	0.7%	-8.1%
CCSc1cc(C)nc2c(-c3ccccc3)cnn12	-5.8%	?	-0.1%	15.8µM*	10.5%
Nc1c(C(=O)NCCN2CCOCC2)c2nc3ccccc3nc2n1CCc1ccccc1	?	14.6µM*	?	3.1%	-7.3%
SMILES	Rango-impB inh	Nrf2 inh	Rango release inh	Nrf2 ARE act	A549 tox
CCS(=O)(=O)NCCc1sc2nc(-c3ccc(OC)cc3)nn2c1C	.	.	.	0.5%	-12.5%
O=C(CN1CCCC1)Nc1nnc(-c2cccs2)s1	-1.0%	?	-1.0%	11.2µM*	-5.0%
CCOC(=O)c1c(NC(=O)COc2ccc(Cl)cc2Cl)sc2c1CCCCC2	.	13.0%	.	3.2%	-1.7%
Cc1cc(C)cc(N(CC(=O)NC2CCCCC2)C(=O)CCCC(=O)Nc2ccccn2)c1	2.3%	20.6µM*	-0.5%	-0.3%	?
N#Cc1c(N)n(CCNC(=O)c2ccc(Cl)cc2)c2nc3ccccc3nc12	?	9.2µM*	?	-0.1%	9.5%
O=C(CN1C(=O)/C(=C\c2ccccc2Cl)Sc2ccccc21)NCCCN1CCOCC1	-1.0%	20.6µM*	17.9%	?	?
O=C(c1ccccc1)C(Nc1cccc([N+](=O)[O-])c1)c1ccccc1 (centres undefined)	2.7%	-18.7%	?	?	-0.6%
COc1ccc(C(=O)Nc2ccc(NC(=O)c3cccs3)c(OC)c2)cc1Cl	1.9%	9.2µM*	30.6%	0.4%	-17.1%
Nc1nc(NCc2ccccc2)nc(NCc2ccccc2)c1[N+](=O)[O-]	7.7%	-11.6%	4.4%	0.2%	-2.2%
COc1cccc(NC(=S)NNC(=O)c2ccccc2OC(F)F)c1	-2.1%	?	-2.7%	4.5%	-0.9%
O=C(NC1CCN(Cc2ccccc2)CC1)c1ccccc1	1.7%	-3.7%	1.4%	-0.1%	0.1%
COc1ccc(-c2cc(C)no2)cc1S(=O)(=O)Nc1ccccc1	-0.9%	16.6%	-1.2%	4.0%	-14.4%
CC1CCC2(CC1)NC(=O)N(Cc1cccc(C(F)(F)F)c1)C2=O (centres undefined)	-1.8%	18.4µM*	7.5%	6.5%	-0.8%
NNC(=O)c1cc(S(=O)(=O)N2CCOCC2)c[nH]1	0.1%	14.1%	0.4%	-0.2%	0.4%
Cn1ccc2c(OCC(=O)NCc3ccccc3Cl)cccc2c1=O	.	.	.	7.2%	2.6%
Cc1ccc(NC(=O)c2ccccc2NS(=O)(=O)c2ccc(Cl)s2)cc1S(=O)(=O)N1CCOCC1	-0.5%	23.1µM*	14.7%	2.1%	?
O=C(NNC1=Nc2ccccc2SC1)c1ccc(F)cc1	3.0%	23.1µM*	10.9%	8.5%	-19.6%
O=C1C(NS(=O)(=O)c2cccs2)=C(N2CCN(c3cccc(Cl)c3)CC2)C(=O)c2ccccc21	-1.5%	20.6µM*	-5.6%	8.6%	?
O=C(CSC1=Nc2ccccc2C2=NC(CCC(=O)NC3CCCCC3)C(=O)N12)Nc1cccc(Cl)c1 (centres undefined)	.	?	.	2.6%	?
Cn1cc(/C=C/c2cc[n+](C)cc2)c2cc(Cl)ccc21	?	10.3µM*	?	0.3%	?
O=S(=O)(NCc1ccccc1Cl)c1ccc(N2CCCCS2(=O)=O)cc1	.	.	.	9.2%	3.5%
COc1ccc(-c2cc(C(=O)NCCc3ccc(OC)c(OC)c3)c3ccccc3n2)cc1	.	-10.3%	.	5.8%	-17.2%
C/C(=N\NC(=O)C1COc2ccccc2O1)c1ccc(C)o1 (centres undefined)	-0.6%	-24.2%	-0.8%	0.6%	-9.0%
CC(=O)c1ccc(OCC(=O)N(C2CCCCC2)C2CCS(=O)(=O)C2)cc1 (centres undefined)	1.6%	-0.5%	26.4%	-0.7%	-11.4%
